About 83,000 compounds went through this panel and 20% of them were active in at least one assay; those are over-represented in the sample as a whole.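 Testing used 96-well plates and a 48-hour single-concentration exposure. Example: -40 means 40% of the starting cells died.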 Calls of active or inactive are those of the source. The calls were made as follows: active = growth percent below 10; inactive = the rest.
Key:
Experiment in all cases: NCI-60 one-dose screen, 48 h (100 = growth as untreated, 0 = no growth, -100 = all killed)
Conditions in all cases: 10 µM unless noted
BT-549 breast = tested on: BT-549 breast
MDA-MB-435 melanoma = tested on: MDA-MB-435 melanoma
SW-620 colon = tested on: SW-620 colon
MCF7 breast = tested on: MCF7 breast
HCT-116 colon = tested on: HCT-116 colon
KM12 colon = tested on: KM12 colon
HCC-2998 colon = tested on: HCC-2998 colon

Measured: growth

CO[C@H]1/C=C/O[C@@]2(C)Oc3c(C)c(O)c4c(O)c(c(/C=N/N5C(C)CN(Cc6ccccc6)CC5C)c(O)c4c3C2=O)NC(=O)/C(C)=C\C=C\[C@H](C)[C@H](O)[C@@H](C)[C@@H](O)[C@@H](C)[C@H](OC(C)=O)[C@@H]1C (some centres undefined)
inactive: BT-549 breast 125% | MDA-MB-435 melanoma 86.6% | SW-620 colon 80.1% | MCF7 breast 44.6% | HCT-116 colon 37.9% | KM12 colon 52.6%

S=C(Nc1ccc(C2=NCCN2)cc1)Nc1ccc(C2=NCCN2)cc1
inactive: BT-549 breast 87.9% | MDA-MB-435 melanoma 102% | SW-620 colon 107% | MCF7 breast 103% | HCT-116 colon 107% | HCC-2998 colon 104% | KM12 colon 101%

Nc1nc2ncc(CCNc3ccc(C(=O)NC(CCC(=O)O)C(=O)O)cc3)nc2c(=O)[nH]1 (centres undefined)
inactive: BT-549 breast 114% | MDA-MB-435 melanoma 112% | SW-620 colon 103% | MCF7 breast 112% | HCT-116 colon 107% | KM12 colon 110%

O=C(/C=C/c1cc2ccccc2[nH]c1=O)c1ccc(O)cc1
inactive: BT-549 breast 28% | MDA-MB-435 melanoma 34.3% | MCF7 breast 14.7% | HCT-116 colon 12.9% | HCC-2998 colon 93.1%
active: SW-620 colon -10.8% | KM12 colon -8.87%

CCC1(c2ccccc2)Oc2ccccc2-n2c(C#N)c3ccccc3c2C1=O (centres undefined)
inactive: BT-549 breast 104% | MDA-MB-435 melanoma 106% | SW-620 colon 107% | MCF7 breast 85.1% | HCT-116 colon 86.7% | KM12 colon 102%

N#Cc1c2ccccc2c2n1-c1ccccc1OC(c1ccccc1)C2=O (centres undefined)
active: BT-549 breast 9.32%
inactive: MDA-MB-435 melanoma 24.1% | SW-620 colon 56.9% | MCF7 breast 72.4% | HCT-116 colon 11.3% | KM12 colon 16%

CC(=O)NC1(C(=O)O)CCCC1
inactive: BT-549 breast 118% | MDA-MB-435 melanoma 123% | SW-620 colon 103% | MCF7 breast 97.8% | HCT-116 colon 112% | HCC-2998 colon 138% | KM12 colon 119%

O=C(Nc1ccc(Oc2ccc(NC(=O)Nc3ccc([N+](=O)[O-])cc3)cc2)cc1)Nc1ccc([N+](=O)[O-])cc1
active: BT-549 breast -21.5% | MDA-MB-435 melanoma 5.67% | MCF7 breast -7.4% | HCT-116 colon -6.3% | KM12 colon -5.89%
inactive: SW-620 colon 10.8%

COc1ccc(-c2oc3cc(O)c(OC)c(O)c3c(=O)c2OC)cc1O
active: BT-549 breast -4.89% | MDA-MB-435 melanoma -45.9% | HCT-116 colon 2.2% | KM12 colon 2.13%
inactive: SW-620 colon 19.2% | MCF7 breast 19% | HCC-2998 colon 90.1%

NCCCc1nnc(CCC(=O)c2nc3ccccc3[nH]2)o1
inactive: BT-549 breast 103% | MDA-MB-435 melanoma 105% | SW-620 colon 108% | MCF7 breast 91.4% | HCT-116 colon 100% | HCC-2998 colon 98.1% | KM12 colon 115%

Nc1ccc(C2=Nc3cccc4cccc(c34)S2)cc1
inactive: BT-549 breast 83.4% | MDA-MB-435 melanoma 98.3% | SW-620 colon 97.2% | MCF7 breast 45.2% | HCT-116 colon 81.7% | HCC-2998 colon 61.4% | KM12 colon 76.5%

Cc1c(C(N)=O)sc2ncn(Cc3ccccc3)c(=O)c12
inactive: BT-549 breast 62.6% | MDA-MB-435 melanoma 53.7% | SW-620 colon 103% | MCF7 breast 99.8% | HCT-116 colon 94.7% | KM12 colon 110%

O=C(Nc1ccc(OCc2nnc(-c3ccccc3)o2)c(F)c1)Nc1ccc(Cl)c(C(F)(F)F)c1
inactive: BT-549 breast 68.3% | MDA-MB-435 melanoma 27.5% | SW-620 colon 17.6% | HCC-2998 colon 14.4%
active: MCF7 breast 8.14% | HCT-116 colon 9.64% | KM12 colon 1.65%

CCOC(=O)c1c(NC(=O)C2CCCCC2C(=O)O)sc2c1CCCC2 (centres undefined)
inactive: BT-549 breast 102% | MDA-MB-435 melanoma 97.4% | SW-620 colon 101% | MCF7 breast 98.1% | HCT-116 colon 109% | HCC-2998 colon 110% | KM12 colon 109%

CN(C)c1ccc(/C=C\c2ccnc3ccccc23)cc1
active: BT-549 breast -0.99%
inactive: MDA-MB-435 melanoma 33.6% | SW-620 colon 87.7% | MCF7 breast 39.1% | HCT-116 colon 62.6% | KM12 colon 55.8%

Cc1c(N(C)CS(=O)(=O)O)c(=O)n(-c2ccccc2)n1C
inactive: BT-549 breast 96.5% | MDA-MB-435 melanoma 103% | SW-620 colon 108% | HCT-116 colon 105% | HCC-2998 colon 121% | KM12 colon 109%

C=C(C)[C@H]1CC/C(C)=C/CC[C@]2(C)O[C@H]2CC/C(C=O)=C\C1O (some centres undefined)
inactive: MDA-MB-435 melanoma 120% | SW-620 colon 108% | MCF7 breast 97.2% | HCT-116 colon 105% | HCC-2998 colon 111%

Cc1cc(C)n(C(=O)c2nn(-c3ccc(Cl)cc3)cc2O)n1
inactive: MDA-MB-435 melanoma 32.1% | SW-620 colon 81.4% | MCF7 breast 81% | HCC-2998 colon 82.8%
active: HCT-116 colon 8.59%

CCCCCCCCCCCCCCCCCc1nccn1CCO
inactive: BT-549 breast 70% | MDA-MB-435 melanoma 95% | SW-620 colon 61.3% | HCC-2998 colon 55.4% | KM12 colon 85.6%

O=C(c1ccccc1)c1ccco1
inactive: BT-549 breast 97.8% | SW-620 colon 110% | MCF7 breast 93.2% | HCT-116 colon 102% | KM12 colon 107%

CC(C)(C)c1cc(O)c(O)c(C(C)(C)C)c1
inactive: BT-549 breast 61.2% | SW-620 colon 19.3% | MCF7 breast 36.3% | HCT-116 colon 15.8% | HCC-2998 colon 59.5% | KM12 colon 48.1%

Cc1scc2c1N(C(=O)CN1CCN(C)CC1)c1ccccc1NC2=O
inactive: BT-549 breast 110% | MDA-MB-435 melanoma 110% | SW-620 colon 112% | HCT-116 colon 111% | HCC-2998 colon 103% | KM12 colon 113%

COc1ccc(-c2c(N)noc2-c2cc(OC)c3c(c2)OCCO3)cc1
active: MDA-MB-435 melanoma -7.52% | HCT-116 colon 0.565% | KM12 colon 0.643%
inactive: BT-549 breast 20.4% | SW-620 colon 27% | HCC-2998 colon 18.9%

C[C@@H]1CC[C@H]2[C@@H](C)C(O)O[C@@H]3O[C@]4(C)CC[C@@H]1[C@]32OO4 (some centres undefined)
inactive: BT-549 breast 32.3% | SW-620 colon 17.5% | HCC-2998 colon 41.3% | KM12 colon 18.3%
active: MDA-MB-435 melanoma 2.52% | HCT-116 colon 8.03%

CCCCCCOc1ccc(/C=N/NC(N)=S)cc1
inactive: SW-620 colon 23.3% | MCF7 breast 56.6% | HCT-116 colon 33.6% | HCC-2998 colon 72.1% | KM12 colon 48.9%
active: BT-549 breast -5%

C=CC1=C(C(=O)O)N2C(=O)[C@@H](NC(=O)/C(=N\O)c3csc(N)n3)[C@H]2SC1 (stereo in doubt)
inactive: BT-549 breast 118% | MDA-MB-435 melanoma 109% | SW-620 colon 106% | HCT-116 colon 105% | HCC-2998 colon 105% | KM12 colon 112%

O=C(OCCBr)c1ccc(Cl)c([N+](=O)[O-])c1
inactive: BT-549 breast 107% | SW-620 colon 103% | MCF7 breast 44.7% | HCT-116 colon 92.4% | HCC-2998 colon 42.9% | KM12 colon 63.1%

CCOC(Cc1c(N)[nH]c(=S)[nH]c1=O)OCC
inactive: BT-549 breast 102% | SW-620 colon 105% | MCF7 breast 96.8% | HCT-116 colon 103% | HCC-2998 colon 113% | KM12 colon 112%

CCCc1nn(C)c2c(=O)[nH]c(-c3cc(S(=O)(=O)N4CCN(C)CC4)ccc3OCC)nc12
inactive: BT-549 breast 94.5% | MDA-MB-435 melanoma 100% | SW-620 colon 115% | HCT-116 colon 98.8% | HCC-2998 colon 108% | KM12 colon 103%

COc1ccc(/C(=C2\O[C@@H]([C@H](O)CO)[C@H]3OC(C)(C)O[C@@H]23)c2cc(OC)c(OC)c(OC)c2)cc1O
inactive: BT-549 breast 82% | MCF7 breast 95.7% | HCT-116 colon 89.3%
active: MDA-MB-435 melanoma -23.9% | KM12 colon 9.46%

COC(=O)c1ccc2c(c1)nc(-c1ccc(O)c(OC)c1)n2-c1cc(C(C)(C)C)[nH]n1
inactive: BT-549 breast 108% | SW-620 colon 104% | MCF7 breast 83.6% | HCT-116 colon 93.5% | HCC-2998 colon 115% | KM12 colon 96.9%

N#CCCN(CCO)c1ccccc1
inactive: BT-549 breast 91.7% | SW-620 colon 102% | MCF7 breast 93.6% | HCT-116 colon 100% | HCC-2998 colon 129% | KM12 colon 110%

O=C(NCCCO)c1cc(Cl)ccc1O
inactive: BT-549 breast 19.2% | SW-620 colon 23.1% | MCF7 breast 18.9% | HCT-116 colon 10.9% | HCC-2998 colon 21.4% | KM12 colon 14.5%

COc1c(C)c2c(c(O)c1C/C=C(\C)CCC(=O)OCCN1CCOCC1)C(=O)OC2
inactive: BT-549 breast 40.4% | MDA-MB-435 melanoma 26.2% | SW-620 colon 19.6% | HCT-116 colon 14% | HCC-2998 colon 18.1% | KM12 colon 27.8%

CC(C)c1nc(N(C)S(C)(=O)=O)nc(-c2ccc(F)cc2)c1/C=C/[C@@H](O)C[C@@H](O)CC(=O)O
inactive: BT-549 breast 103% | MDA-MB-435 melanoma 109% | SW-620 colon 107% | HCT-116 colon 98.2% | HCC-2998 colon 97.5% | KM12 colon 95.8%

CCOC(=O)C1=C(COCCN)NC(C)=C(C(=O)OC)C1c1ccccc1Cl (centres undefined)
inactive: BT-549 breast 86.5% | MDA-MB-435 melanoma 68.7% | SW-620 colon 53.4% | HCT-116 colon 45.9% | KM12 colon 68.9%
active: HCC-2998 colon 3.32%

Reference: PubChem BioAssay (NCI)
